Laboratory results as given in PubChem BioAssay (NCI).
This is part of a sample that, as a whole, favours compounds with a hit. Of some 83,000 tested, about 20% had one in any assay.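 Negative percent growth values reflect cell death: -40 means 40% of the cells present at the start died, and -100 means all died.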 Unmarked numbers belong to inactive results. The source made the active and inactive calls. How the source made its calls: active means growth percent below 10; inactive means the rest.

Test system: HOP-92 NSCLC
Assay: NCI-60 one-dose screen, 48 h (100 = growth as untreated, 0 = no growth, -100 = all killed)
Details: 10 µM unless noted

Row | SMILES | growth
1 | COc1ccc(-c2nn(-c3ccc(NC(=O)c4ccc(Cl)c(C(F)(F)F)c4)cc3)cc2-c2ccncc2)cc1Cl | -0.441% (active)
2 | CC1(C)N=C(N)N=C(N)N1c1ccc(OCC(=O)Nc2ccccc2)c(Cl)c1 | 13.4%
3 | CCOC(=O)C(C)(CSSCC(C)(NC(=O)c1ccc2ccccc2c1)C(=O)OCC)NC(=O)c1ccc2ccccc2c1 (stereo unspecified) | 105%
4 | [2H]c1nc(Nc2ncc(F)c(-c3cc(F)c4nc(C)n(C(C)C)c4c3)n2)c([2H])c([2H])c1CN1CCN(CC)CC1 | 59.1%
5 | O=C1c2ccccc2C(=O)c2c(NCCN=Cc3c(O)ccc4ccccc34)cccc21 | 37.9%
6 | Cc1[nH]n(C(=O)c2ccncc2)c(=O)c1N=Nc1ccc(S(=O)(=O)Nc2ccncn2)cc1 | 54.7%
7 | COc1ccc(-c2cnc(-c3ccc(F)cc3)[nH]2)cc1 | 82.5%

Test system: NCI-H522 lung
Assay: as above
Details: 10 µM unless noted

Row | SMILES | growth
8 | CN(C)CCNc1nc2ccccc2c2c(=O)c3ccccc3sc12 | 14.4%
9 | Nc1nc2ccc(CNc3ccc(C(=O)NC(CC(=O)O)C(=O)O)cc3)cc2c(=O)[nH]1 (stereo unspecified) | -0.0288% (active)
10 | CC12CCC3C(CCC4CC(O)CCC43C)C1C/C(=C/O)C(=O)O2 (stereo unspecified) | 84.2%
11 | COc1cc(/C=C/C(=O)c2ccc(Oc3ncnc4ccccc34)cc2)cc(OC)c1OC | 52.7%
12 | Nc1n[nH]c2cccc(C#Cc3cccc(NC(=O)c4cccc(C(F)(F)F)c4)c3)c12 | 41.2%
13 | COc1ccc(-c2nn(-c3ccc(NC(=O)c4ccc(Cl)c(C(F)(F)F)c4)cc3)cc2-c2ccncc2)cc1Cl | 30.6%
14 | CCCN1C(=O)CSC1=Nc1ccc2cc3ccc(N=C4SCC(=O)N4CCC)cc3nc2c1 | 31.4%
15 | CCOC(=O)C1=C(N)Oc2cc(OC)ccc2C1c1ccc(F)c(F)c1 (stereo unspecified) | -6.42% (active)
16 | CC(C(C(=O)N1CCCCC1)N1CCCCC1)N1CCCCC1 (stereo unspecified) | 93.1%
17 | COc1ccc2c(-c3ccc(F)cc3)c(C#N)c(=NC(C)=O)oc2c1 | 5.83% (active)
18 | COc1ccc(-c2nnc(SCC(=O)Nc3ccc(C(=O)/C=C/c4ccc(Cl)cc4)cc3)o2)cc1OC | 16.7%
19 | COc1cccc(/C=N/C(=S)NC2(C)C3CCC(C3)C2(C)C)c1O (stereo unspecified) | 69.7%
20 | CC1(C)N=C(N)N=C(N)N1c1ccc(OCC(=O)Nc2ccccc2)c(Cl)c1 | -7.05% (active)
21 | FC(F)(F)c1cn(CCN2CCOCC2)c2ncnc(Cl)c12 | 20.5%
22 | COc1ccc(-c2nn(-c3ccc(NC(=O)Nc4cc(C(F)(F)F)cc(C(F)(F)F)c4)cc3)cc2-c2ccncc2)cc1Cl | -8.92% (active)
23 | O=C(CNc1cccnc1)Nc1ccc(C(=O)/C=C/c2ccc(Cl)cc2)cc1 | 89.4%
24 | CCc1ccc(C2=C/C(=C/c3ccc(Cl)cc3)C(=O)N2CCc2ccc(S(N)(=O)=O)cc2)cc1 | 5.98% (active)
25 | O=C(Nc1ccc(-n2ccc3c(NC(=O)c4ccccc4)nccc32)cc1)c1cccc(C(F)(F)F)c1 | 12.2%
26 | O=S(=O)(CCN1CCOCC1)Nc1cc(-c2ccc3ncnc(Nc4ccc(F)c(Cl)c4)c3c2)cnc1Cl | 17.2%
27 | CCC1S/C(=N\N=C(/C)c2cc3ccccc3o2)N(c2ccccc2)C1=O (stereo unspecified) | 88.3%

Row | SMILES | growth
28 | COc1cccc(-c2nc3sccn3c2-c2ccnc(NCCNC(=O)c3ccccc3)n2)c1 | 61.8%
29 | NC(N)=N/N=C/c1ccc([N+](=O)[O-])cc1 | 107%
30 | C#C[C@@]1(O)[C@@H](CO)O[C@@H](n2cc(Br)c3c(Cl)ccnc32)[C@@H]1O | 32%
31 | CCOC(=O)C(C)(CSSCC(C)(NC(=O)c1ccc2ccccc2c1)C(=O)OCC)NC(=O)c1ccc2ccccc2c1 (stereo unspecified) | 92.9%
32 | O=C(C[n+]1cccc(Br)c1)c1ccc2c(c1)CCCC2 | 80.5%
33 | CCC(C)Nc1ccc(N)cc1 (stereo unspecified) | -25.2% (active)
34 | Cc1cn(-c2nc3c(c(NCc4ccccc4)n2)COCC3)c2cccc(C(N)=O)c12 | 69.5% [0.5 µM]
35 | Nc1ncnc2c1ccn2-c1cccc(NC(=O)c2cccc(C(F)(F)F)c2)c1 | 56.2%
36 | COc1ccc(-c2nnc(SCC(=O)Nc3ccc(C(=O)/C=C/c4ccccc4)cc3)o2)cc1OC | 91.4%
37 | CCCCCCCCCCCCCCCCCCNCc1ccc(Cl)cc1 | -82.5% (active)
38 | Clc1ccc2c(c1)nnn1c3ncccc3c(Br)c21 | 67.8%
39 | CCCOC(=O)c1ccc([N+](=O)[O-])o1 | 85.4%
40 | [2H]c1nc(Nc2ncc(F)c(-c3cc(F)c4nc(C)n(C(C)C)c4c3)n2)c([2H])c([2H])c1CN1CCN(CC)CC1 | 66.1%
41 | COc1ccccc1N1CCN(CC(O)COc2c(Br)c(Br)c(Br)c3c2OC(C)(C)C3)CC1 (stereo unspecified) | 55.1%
42 | CCOC(=O)c1noc2c1CCc1cn(Cc3cc(OC)cc(OC)c3)cc1-2 | 46.5%
43 | O=C1c2ccccc2C(=O)c2c(NCCN=Cc3c(O)ccc4ccccc34)cccc21 | 84.7%
44 | Cc1[nH]n(C(=O)c2ccncc2)c(=O)c1N=Nc1ccc(S(=O)(=O)Nc2ccncn2)cc1 | 102%
45 | O=C(Nc1ccc(Cl)c(Cl)c1)Nc1ccc(Cl)c([N+](=O)[O-])c1 | -12.7% (active)
46 | COc1ccc(-c2cnc(-c3ccc(F)cc3)[nH]2)cc1 | 85.9%
